Only some compounds are listed: those with a hit (about 7.9% of all), similar ones and a draw of the others.
KB-3-1 cytotox: qHTS assay for MDR1-selective chemotherapeutics: Primary screen using the parental adenocarcinoma cell KB-3-1; 400,000 tested, 1.4% active; AID 1347075, 2019; Potency, µM (titrated, usually from 46.1 µM), usual class: cytotoxic; KB-3-1 viability, CellTiter-Glo ATP luminescence, 72 h; note: nearly all actives have a fitted effect of over 60% in size
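72 h, 37 °C compound treatment of KB-3-1 parental cells; CellTiter-Glo added, 10 min, luminescence read. Data corrected against DMSO-only plates and normalized before curve fitting.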
KB-V1 MDR tox: qHTS assay for MDR1-selective chemotherapeutics: Primary screen using the drug-selected MDR subline cells KB-V1. Potency, µM (highest dose often 46.1 µM), usual class: cytotoxic. KB-V1 MDR cells viability, CellTiter-Glo, 72 h. 400,000 tested, 3.4% active; note: nearly all actives have a fitted effect of over 60% in size
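Readout: CellTiter-Glo luminescence, 10 min after addition. Cells: KB-V1 MDR subline, 72 h at 37 degrees C with compound. Analysis: corrected, normalized data fitted to concentration-effect curves.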
MCF10A rerep: A quantitative high throughput screen for small molecules that induce DNA re-replication in MCF 10a normal breast cells | MCF 10A DNA re-replication, Hoechst nuclear intensity, 48 h | Potency, µM (titrated, usually from 46.1 µM), most hits filed as activators | 350,000 tested, 2.9% active | AID 624296, 2012; note: nearly all actives have a fitted effect of over 50% in size
HT1080NT lethal: qHTS for induction of synthetic lethality in tumor cells producing 2HG: qHTS for the HT-1080-NT fibrosarcoma cell line | 360,000 tested, 1.6% active | HT-1080-NT fibrosarcoma viability, CellTiter-Glo ATP luminescence, 48 h | Potency, µM (titrated, usually from 46.1 µM), actives largely listed as cytotoxic | AID 686970, 2013;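 note: NT is the 2HG producing partner of a matched IDH1 knockdown line; nearly all actives have a fitted effect of over 55% in size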
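Toxicity toward the 2HG-producing NT line was scored as %Activity, normalised to DMSO and no-cell wells, from CellTiter-Glo luminescence after 48 hours' treatment.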
HT1080 IDH1KD tx: qHTS for induction of synthetic lethality in tumor cells producing 2HG: qHTS for the HT-1080-IDH1KD cell line; HT-1080 IDH1 knockdown viability, ATP luminescence, 48 h; Potency, µM (doses to about 46.1 µM), hits mostly cytotoxic; 360,000 tested, 2% active; AID 686971, 2013
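Assay cells: HT-1080 with IDH1 knockdown, 750 per well, RPMI/5% FBS. Exposure: 48 h at 37 °C following 2 h pre-incubation. Read: CellTiter-Glo luminescence; fitted concentration-response, curve class assigned.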
SW480 rereplic: A quantitative high throughput screen for small molecules that induce DNA re-replication in SW480 colon adenocarcinoma cells. SW480 DNA re-replication, Hoechst DNA content imaging, 48 h. 340,000 tested, 1.8% active. Potency, µM (highest dose often 46.1 µM), actives largely listed as activators; note: nearly all actives have a fitted effect of over 55% in size
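Per well, 250 cells were exposed to pinned compound for 48 hr. Nuclear DNA was visualised with Hoechst (40 min, 37 C) and total object intensity recorded by fluorescence scanning.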
Each line names hits and unclear results; the compound was inactive in the other large screens. Calls come from the whole dose curve; as a rule, active = well fitted curve in the direction sought with a large enough effect; inconclusive = small, poorly fitted or top-dose-only effect, or another doubt; inactive = no such curve, though single readings can be large; an effect the other way counts as inactive or inconclusive.

N#CC1=C(N)Oc2cc3ccccc3cc2C1c1cccs1 (configuration not stated)	KB-3-1 cytotox 10µM, MCF10A rerep inconclusive, HT1080NT lethal inconclusive, HT1080 IDH1KD tx inconclusive, SW480 rereplic inconclusive
O=C1c2ccccc2C(=O)N1C(CO)C(O)c1ccc([N+](=O)[O-])cc1 (configuration not stated)	KB-V1 MDR tox inconclusive
C/C(=N\NC(=O)Cc1ccc(Cl)cc1)c1cccc(NC(=O)c2cccnc2)c1	HT1080NT lethal inconclusive
CC1CCCC=CC2CC(OC(=O)CN(C)C)CC2C(O)C=CC(=O)O1 (configuration not stated)	KB-3-1 cytotox 0.0082µM, KB-V1 MDR tox inconclusive, MCF10A rerep inconclusive, HT1080NT lethal inconclusive, HT1080 IDH1KD tx 0.0291µM, SW480 rereplic inconclusive
C/C=C/c1ccc(OCCCCN2CCN(CC)CC2)c(OC)c1	SW480 rereplic 8.2µM
O=C(N/N=C/c1ccc(F)cc1)c1cc(-c2ccc3c(c2)OCO3)n[nH]1	MCF10A rerep 29µM, HT1080NT lethal inconclusive, HT1080 IDH1KD tx inconclusive
COc1ccc(C(=O)CC(=O)c2ccc(OC)cc2)cc1	KB-V1 MDR tox inconclusive
Clc1ccc(-c2nc3ccc(Br)cn3c2Cc2ccsc2)cc1	HT1080 IDH1KD tx inconclusive (no result: MCF10A rerep, SW480 rereplic)
COc1ccc(S(=O)(=O)N(CC(=O)Nc2ccc(OC)cc2OC)c2ccc(Cl)cc2)cc1	KB-V1 MDR tox inconclusive (no result: MCF10A rerep, HT1080NT lethal, HT1080 IDH1KD tx, SW480 rereplic)
COc1cc(N2C(=O)C=CC2=O)ccc1N1C(=O)C=CC1=O	KB-3-1 cytotox 18µM, KB-V1 MDR tox inconclusive, MCF10A rerep 6.5µM, HT1080NT lethal inconclusive, HT1080 IDH1KD tx 9.2µM, SW480 rereplic 13µM
Cc1cc(C(F)F)n2nc(C(=O)Nc3sc4c(c3C#N)CCC4)nc2n1	KB-V1 MDR tox 21µM
CC(=O)N1c2ccccc2CC1C(=O)NCc1cccc(Cl)c1 (configuration not stated)	none (no result: MCF10A rerep, HT1080NT lethal, HT1080 IDH1KD tx, SW480 rereplic)
O=C(Cc1n[nH]c(=O)c2ccccc12)OCC(=O)c1ccc(F)cc1	none
CC1CCCCC1NC(=O)NC(=O)CCl (configuration not stated)	KB-3-1 cytotox inconclusive, MCF10A rerep inconclusive, HT1080 IDH1KD tx inconclusive, SW480 rereplic 6.5µM
CC1(C)SC(C)(C)N(C=O)C1C(=O)O (configuration not stated)	none
CCN=C1S/C(=C\c2ccc(N3CCOCC3)cc2C)C(=O)N1CC	KB-3-1 cytotox 6.51µM, KB-V1 MDR tox inconclusive, MCF10A rerep inconclusive, SW480 rereplic inconclusive
COc1ccccc1CNC(=O)c1csc2c1CCCC2	none
O=C(Nc1ccc2c(c1)CCC2)Nc1ccc(F)cc1F	none
COc1ccc(C2=NN(C(=O)COc3ncnc4ccccc34)C(c3ccco3)C2)cc1 (configuration not stated)	HT1080 IDH1KD tx inconclusive, SW480 rereplic inconclusive
CCN(c1ccc(N=Cc2c(O)n(Cc3ccc(OC)cc3)c(=O)c3ccccc23)cc1)C(C)C	MCF10A rerep 7.31µM, SW480 rereplic inconclusive
O=C(c1ccc(-c2cccc(C(F)(F)F)c2)o1)N1CCCC(C(F)(F)F)C1 (configuration not stated)	SW480 rereplic inconclusive
CCCC(=Nc1ccccc1OC)C1=C(O)CC(c2ccccc2)CC1=O (configuration not stated)	MCF10A rerep inconclusive
O=C(N/N=C/c1cc([N+](=O)[O-])ccc1O)c1cccc(NC(=O)c2cccc(Cl)c2)c1	SW480 rereplic 2.31µM
Cc1ccc(NCCC(=O)c2cccc([N+](=O)[O-])c2)cc1	MCF10A rerep 6.51µM, HT1080NT lethal inconclusive, HT1080 IDH1KD tx inconclusive, SW480 rereplic inconclusive

Screens: PubChem, National Center for Advancing Translational Sciences (NCATS)
